Measured values published in PubChem BioAssay AID1970 (National Center for Advancing Translational Sciences (NCATS), 2009).
Inconclusive results are not listed. The source made the active and inactive calls. The call rests on the fitted dose curve; in most records, active means well fitted inhibition curve with a large enough effect; inconclusive means small, poorly fitted or top-dose-only effect; inactive means flat fitted curve, though single readings scatter.

biological target: Dual specificity protein kinase CLK4 (Homo sapiens) (UniProt Q9HAZ1); test: Confirmation Assay for Inhibitors of CDC-like Kinase 4 (Kinase-Glo Assay); settings: recombinant Clk4, Kinase-Glo ATP depletion luminescence; series mostly up to 47.7 µM
Sequence (Q9HAZ1 whole entry, looked up): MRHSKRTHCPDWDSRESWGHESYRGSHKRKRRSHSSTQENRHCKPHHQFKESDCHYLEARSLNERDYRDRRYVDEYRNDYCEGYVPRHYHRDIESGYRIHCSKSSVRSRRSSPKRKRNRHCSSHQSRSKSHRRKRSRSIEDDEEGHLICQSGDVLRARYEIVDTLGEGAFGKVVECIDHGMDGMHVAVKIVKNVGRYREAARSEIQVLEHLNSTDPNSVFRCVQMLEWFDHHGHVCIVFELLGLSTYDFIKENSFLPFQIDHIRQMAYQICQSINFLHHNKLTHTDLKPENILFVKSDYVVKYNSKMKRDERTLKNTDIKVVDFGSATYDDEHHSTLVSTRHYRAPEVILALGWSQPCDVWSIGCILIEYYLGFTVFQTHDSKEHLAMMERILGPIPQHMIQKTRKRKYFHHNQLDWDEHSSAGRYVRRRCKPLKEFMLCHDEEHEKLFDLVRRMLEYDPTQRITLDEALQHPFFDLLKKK
In short: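 RS repeat peptide (100 uM) and ATP (1 uM) phosphorylated by 25 nM Clk4 (final) in Tris pH 7.5 with MgCl2, EGTA, DTT and Triton X-100. After 4.5 h at room temperature, remaining ATP read as Kinase-Glo luminescence.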

Potency, active:
COc1cccc(-c2ccc3ncnc(NCc4cccs4)c3c2)c1 0.519 µM
Fc1cccc(CNc2ncnc3ccc(-c4ccccc4Cl)cc23)c1 11.2 µM
c1cncc(-c2ccc3ncnc(NCc4ccc5c(c4)OCO5)c3c2)c1 6.31 µM
c1cncc(-c2ccc3ncnc(NCc4cccs4)c3c2)c1 3.98 µM
Cn1ccc2cc(-c3ccc4ncnc(NCc5cccnc5)c4c3)ccc21 12.6 µM
CCN(CCc1cn(C)cn1)c1ncnc2ccc(-c3ccc4c(c3)OCO4)cc12 0.519 µM
COc1cccc(-c2ccc3ncnc(NCc4cc(C)cs4)c3c2)c1 0.794 µM
CCN(Cc1cccs1)c1ncnc2ccc(-c3ccc4c(c3)OCO4)cc12 0.0519 µM
Clc1cccc(-c2ccc3ncnc(NCc4cccs4)c3c2)c1 7.94 µM
CCOC(=O)c1ccoc1-c1ccc2ncnc(NCCc3cnc[nH]3)c2c1 23.2 µM
Cc1csc(CNc2ncnc3ccc(-c4cccnc4)cc23)c1 4.47 µM
Cc1cccc(CNc2ncnc3ccc(-c4ccccc4Cl)cc23)c1 12.6 µM
c1nc(NCC2CCCO2)c2ccc(-c3ccc4c(c3)OCO4)cc2n1 (stereo unspecified) 8.44 µM
c1coc(-c2ccc3ncnc(NCc4cccs4)c3c2)c1 0.823 µM
c1nc(NCc2ccc3c(c2)OCO3)c2cc(-c3ccc4c(c3)OCCO4)ccc2n1 2.24 µM
OCc1ccc(-c2ccc3ncnc(NCCc4cnc[nH]4)c3c2)o1 0.733 µM
